These results are taken from PubChem BioAssay.

Calls of active or inactive are those of the source.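 How the source made its calls, unless noted: active means thallium flux through the channel raised or lowered by more than 3 SD from vehicle-only wells, actives on both sides; inactive means the rest.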

One experiment has as its system F380Y. Kind of experiment: modulators of BK channel variants, profiling panel, selectivity assay, cell-based, U2OS BacMam, thallium flux, beta subunits (AID 1259406).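 Further: initial slope of Thallos dye fluorescence rise after thallium is added; log ratio against the mean of 0.3% DMSO vehicle wells on the same plate.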 The note with it: at 30 µM.
For another experiment, the system named is F380Y/beta1. The description is as above. The note with it: at 30 µM.
The nature of experiment [1]: UWB1.289 ovarian carcinoma cell growth inhibition, synergistic combos for chromothripsis tumors, BGB or cisplatin combos (AID 1671456; in the data active means inhibition above about 80%;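 further: cells exposed to compound for four days; 0% = vehicle DMSO and 100% = killing by high DMSO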). The note with it: UWB1.289 ovarian carcinoma cells, stronger effect = higher value.
The nature of experiment [2]: LFS_MB_2R medulloblastoma cell growth inhibition, synergistic combos for chromothripsis tumors, cisplatin combos (AID 1671457; in the data active means inhibition above about 80%;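 further: cells exposed to compound for four days before readout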). The note with it: LFS_MB_2R medulloblastoma cells, stronger effect = higher value.
Experiment [3] in a line: MDA-MB-436 breast carcinoma cell growth inhibition, synergistic combos for chromothripsis tumors, BGB or cisplatin combos (AID 1671458; call rule not given here;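 further: cells exposed for 96 hours; 0% = vehicle DMSO and 100% = killing by high DMSO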). The note with it: MDA-MB-436 breast carcinoma growth inhibition, drug combinations, stronger effect = higher value.
Experiment [4] can be described thus: UWB1.289_BRCA1 ovarian cancer growth, cell-based, BGB or cisplatin combinations (AID 1671459; in the data active means inhibition above about 80%). The note with it: UWB1.289 BRCA1 ovarian carcinoma, drug combinations, stronger effect = higher value.
Experiment [5] is described as follows: human astrocyte viability loss, single and combined drugs, cytotoxicity control for chromothriptic childhood tumor combination screen, cell-based, BGB or cisplatin IC20 combos (AID 1671460; in the data active means inhibition above about 80%;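 further: cells exposed to compounds for 96 hours before viability readout; 0% = vehicle and 100% = killing control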). The note with it: Human astrocytes, drug combinations, stronger effect = higher value.
The nature of experiment [6]: growth inhibition of BT084 medulloblastoma cells, cell-based, ICGC_MB145, cisplatin and BGB IC40 combos (AID 1671461; in the data active means inhibition above about 80%;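 further: cells exposed to drugs for 96 hours; 0% = vehicle DMSO and 100% = high DMSO full killing control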). The note with it: drug combinations, stronger effect = higher value.
A short description of experiment [7]: growth inhibition of RCMB18 medulloblastoma cells, cell-based, cisplatin and BGB IC40 combos (AID 1671462; in the data active means inhibition above about 80%;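 further: cells exposed to compound for four days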). The note with it: stronger effect = higher value.
Experiment [8] is described as follows: growth inhibition of CRL1545 osteosarcoma cells, cell-based, cisplatin and BGB IC20 combos (AID 1671464; in the data active means inhibition above about 80%;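 further: cells exposed to compound for 96 hours before readout; 0% = vehicle DMSO and 100% = high DMSO killing control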). The note with it: stronger effect = higher value.
[9] abbreviates: measured here: combination with cisplatin, at 0.5 µM.

With `CC(C)(C)NC(=O)[C@H]1CC[C@H]2[C@@H]3CC[C@H]4NC(=O)C=C[C@]4(C)[C@H]3CC[C@]12C`, the log fold change Tl+ flux is 0.0287 (inactive) with F380Y and 0.0111 (inactive) with F380Y/beta1.

Turning to `CNS(=O)(=O)Cc1ccc2[nH]cc(CCN(C)C)c2c1`, the figures for the log fold change Tl+ flux in the experiment with F380Y and in the experiment on F380Y/beta1 were 0.0165 (inactive) and -0.000461 (inactive), respectively.

On to `Brc1c(NC2=NCCN2)ccc2nccnc12`, for which the log fold change Tl+ flux is -0.0564 (inactive) in the experiment with F380Y and 0.00839 (inactive) in the experiment with F380Y/beta1.

With `CC(=O)OCC(=O)NCCCOc1cccc(CN2CCCCC2)c1`, the log fold change Tl+ flux with F380Y is -0.0125 (inactive); in the experiment on F380Y/beta1 it was -0.015 (inactive).

Regarding `COc1ccccc1OCC(O)CN1CCN(CC(=O)Nc2c(C)cccc2C)CC1` (centres undefined), the log fold change Tl+ flux in the experiment with F380Y was 0.091 (inactive); in the experiment on F380Y/beta1, 0.0232 (inactive).

Regarding `CCOC(=O)c1ncn2c1CN(C)C(=O)c1cc(F)ccc1-2`, the values for the log fold change Tl+ flux with F380Y and in the experiment with F380Y/beta1 were -0.0521 (inactive) and -0.00468 (inactive), respectively.

For `CC[N+](C)(CC)CCOC(=O)C(O)(c1ccccc1)C1CCCCC1` (centres undefined), the log fold change Tl+ flux is -0.192 (active) with F380Y and -0.0336 (inactive) with F380Y/beta1.

For the compound `CC(C)c1ccc2oc3nc(N)c(C(=O)O)cc3c(=O)c2c1`, the log fold change Tl+ flux was 0.0548 (inactive) with F380Y and 0.0494 (inactive) in the experiment on F380Y/beta1.

For `NC(=O)OCC(COC(N)=O)c1ccccc1`, the results for the log fold change Tl+ flux in the experiment on F380Y and in the experiment on F380Y/beta1 were -0.103 (inactive) and -0.0115 (inactive), respectively.

Consider `CNCC(O)c1ccc(O)c(O)c1` (centres undefined), for which the log fold change Tl+ flux is -0.0223 (inactive) in the experiment on F380Y and -0.0248 (inactive) with F380Y/beta1.

For `C[C@@H]1C[C@H]2[C@@H]3C[C@H](F)C4=CC(=O)C(Cl)=C[C@]4(C)[C@@]3(F)[C@@H](O)C[C@]2(C)[C@@]1(O)C(=O)CO`, the log fold change Tl+ flux is 0.0685 (inactive) with F380Y and 0.0734 (inactive) with F380Y/beta1.

As for `O=C(CCNNC(=O)c1ccncc1)NCc1ccccc1`, the log fold change Tl+ flux in the experiment on F380Y is 0.000985 (inactive); with F380Y/beta1, 0.00246 (inactive).

As for `Cc1cccc(C)c1OCC(C)N` (centres undefined), the log fold change Tl+ flux was -0.014 (inactive) in the experiment on F380Y and 0.0282 (inactive) with F380Y/beta1.

On to `COC(=O)C1=C(C)NC(C)=C(C(=O)O[C@@H]2CCCN(Cc3ccccc3)C2)[C@@H]1c1cccc([N+](=O)[O-])c1`, for which the log fold change Tl+ flux with F380Y is -0.0664 (inactive); in the experiment with F380Y/beta1, -0.000881 (inactive).

In the case of `COc1cc(C)nc(-n2nc(C)cc2OC)n1`, the log fold change Tl+ flux in the experiment on F380Y is -0.0134 (inactive); in the experiment on F380Y/beta1, -0.00765 (inactive).

What is called inhibition is the change of the read-out against control, counted positive when it falls. Take `C[C@H]1COc2c(C3(N)CC3)c(F)cc3c(=O)c(C(=O)O)cn1c23`: the inhibition is 2.11% (inactive) in [1] (at 0.5 µM); -7.87% in experiment [1] (measured here: inhibition with BGB combination, at 0.05 µM); -10.7% in [1] (measured here: inhibition with cisplatin combination, at 0.05 µM); -20.7% (inactive) in experiment [2] (at 0.5 µM); -28.1% in [2] (setting [9]); -123% in experiment [2] (measured here: combination with cisplatin, at 5 µM). Moreover, the inhibition in experiment [3] (at 0.5 µM) is -24.5% (inactive); in experiment [3] (measured here: BGB combination, at 0.5 µM), -30.5%; in experiment [3] (measured here: BGB combination, at 5 µM) it was -26.3%; in [3] (measured here: cisplatin combination, at 0.5 µM) it was -33.6%; in [3] (measured here: cisplatin combination, at 5 µM), 0.273%; in [4] (BGB combination, concentration series, at 5 µM), -9.44%. Also, the inhibition in experiment [4] (at 0.5 µM) was -1.55% (inactive); in experiment [4] (cisplatin combination, concentration series, at 5 µM), -1.09%; in experiment [5] (at 0.5 µM), 5.46% (inactive); in experiment [5] (measured here: combo with BGB IC20, at 0.5 µM) it was 4.83%; in [5] (measured here: combo with cisplatin IC20, at 0.5 µM) it was -0.547%; in experiment [6] (at 0.5 µM) it was -36.3% (inactive). The inhibition in experiment [6] (cisplatin combination, at 0.5 µM) is -17.3%; in [6] (cisplatin combination, at 5 µM) it was -31.8%; in experiment [6] (measured here: BGB IC40 combination 0.05 uM, at 0.05 µM), 22.3%; in [6] (single agent, at 5 µM), -28.3%; in experiment [7] (at 0.5 µM), -18.8% (inactive); in [7] (cisplatin combo, at 5 µM), -20.9%. Further, the inhibition in experiment [7] (measured here: BGB IC40 combination, at 0.05 µM) was -11.8%; in [7] (setting [9]) it was -24.3%; in [7] (single agent, at 5 µM), -38.1%; in [8] (at 0.5 µM), 9.56% (inactive); in [8] (measured here: with BGB IC20 combination, at 0.5 µM), -3.27%; in [8] (measured here: with cisplatin IC20 combination, at 0.5 µM), 14.1%. The inhibition in experiment [8] (single agent, at 0.05 µM) is -13.5%; in [8] (single agent, at 5 µM), 10.7%. In addition, the log fold change Tl+ flux was -0.0868 (inactive) in the experiment on F380Y and 0.0568 (inactive) in the experiment on F380Y/beta1.
